This is a sample that favours compounds with a hit; in the whole collection about 3.8% have one here.
Beta cell apopt: inhibitors of cytokine-induced beta cell apoptosis, primary screen, luminescence. INS-1E cytokine-induced death, ATP luminescence, 48 h; percent of positive-control rescue, neutral wells zero. protection from apoptosis, % (no concentration beside the values). 300,000 compounds, 0.8% hits. AID 435005, 2010;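 active = Every replicate reaches about 75%, or at least half do and their mean reaches it too, limit read from the data; inconclusive = At least half of replicates reach the limit but their mean does not; inactive = Under half of replicates reach the limit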;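 note: higher means more ATP so stronger rescue from cytokine killing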
Jurkat NFkB inh: inhibitors of induced NF-kB luciferase reporter, primary screen, TCR NF-kB activation inhibitor project, cell-based, luminescence, uHTS; Jurkat, PMA/ionomycin-induced NF-kB luciferase reporter; 330,000 compounds, 0.53% hits; inhibition, % at 4 µM; in the data active = inhibition above about 50%
697 NFkB inh: inhibitors of PMA/ionomycin-induced NF-kB reporter, 697 cells, primary screen, B-cell NF-kB inhibitor project, cell-based, luminescence, uHTS | 697 B-cell NF-kB luciferase reporter, 16 h | inhibition, % at 4 µM | AID 435022, 2010 | 330,000 compounds, 0.33% hits; in the data active = inhibition above about 35%
NTR1 ag: agonists of human NTR1, primary screen, imaging, U2OS cells, beta-arrestin-GFP, high content | NTR1-U2OS beta-arrestin-GFP spot imaging, agonist mode | AID 493036, 2011 | Neurotensin receptor type 1 (Homo sapiens), P30989 | activation, % at 20 µM | 330,000 compounds, 0.17% hits;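 active = activation at or above 40% of the spot to cytoplasm intensity ratio, with at least 20 cells analyzed; inconclusive = wells under 20 cells, flagged as cytotoxic or low count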
Target sequence (P30989 whole entry, looked up): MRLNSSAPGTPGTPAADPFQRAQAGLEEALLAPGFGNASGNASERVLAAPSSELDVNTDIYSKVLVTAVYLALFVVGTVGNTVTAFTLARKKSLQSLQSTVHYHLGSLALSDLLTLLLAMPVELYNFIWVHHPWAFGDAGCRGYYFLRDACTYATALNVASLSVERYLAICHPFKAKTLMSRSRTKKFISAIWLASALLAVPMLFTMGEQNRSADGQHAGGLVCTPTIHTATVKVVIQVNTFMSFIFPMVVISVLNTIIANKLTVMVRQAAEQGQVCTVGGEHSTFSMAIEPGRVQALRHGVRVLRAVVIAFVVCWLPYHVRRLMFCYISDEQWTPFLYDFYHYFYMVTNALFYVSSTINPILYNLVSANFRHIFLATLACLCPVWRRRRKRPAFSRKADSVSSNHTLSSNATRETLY
Mdm2-MdmX inh: inhibitors of human Mdm2-MdmX association, primary screen, cell-based, luminescence, split luciferase, SaOS-2, uHTS | inhibition, % at 8 µM | 330,000 compounds, 3% hits | Protein Mdm4 (Homo sapiens) + E3 ubiquitin-protein ligase Mdm2 (Homo sapiens), … | AID 485346, 2010 | SaOS-2 split-luciferase Mdm2/MdmX complementation;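 active = inhibition of at least 50% at 8 µM in the primary screen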
Bfl-1 A1 inh: caspase 3/7 activation in MEF A1-2A-BIM cells, primary screen, A1 inhibitor project, cell-based, luminescence, HTS; Caspase-Glo 3/7 luminescence, 3 h; percent of clofoctol response, vehicle zero; caspase activation, % (no concentration beside the values); 330,000 compounds, 0.066% hits;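 active = over half of replicate activation scores above 10%, or exactly half above 10 with the replicate mean above 10; inconclusive = replicate mean below 10 yet half the replicates above 10; inactive = over half of replicates below 10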
Mdm2-MdmX conf: Mdm2-MdmX complex disruptors, retested hits, confirmation, luminescence, single concentration; 10,000 compounds, 55% hits; shares compounds with Mdm2-MdmX inh; inhibition, % at 8 µM; Mdm2-MdmX binding, luminescent assay; in the data active = inhibition above about 40%
FLuc counter: full-length luciferase signal inhibition, confirmation, counter-screen for Mdm2/MdmX interaction inhibitor project, cell-based, single concentration, SaOS-2 | shares compounds with Mdm2-MdmX inh | SaOS-2 full-length luciferase counterscreen, luminescence | inhibition, % at 8 µM | 6,200 compounds, 77% hits | AID 504607, 2011;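 active = mean inhibition at 8 µM reaching about 37%, which flags the compound as non-specific, limit read from the data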;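 note: p53-null SaOS-2 cells with luciferase driven by a doxycycline-inducible promoter; compound on cells about two nights before reading with doxycycline added after day one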
Each line names hits and unclear results; the compound was inactive in the other large screens (follow-up assays come after a bar, where shown).

COc1ccc(-c2nn(CC(=O)NCCc3ccccc3)c(=S)n2C)cc1	none
CCOc1ccc2nc(SCC(=O)NC3CCCCC3)[nH]c2c1	none
CC(C)(C)c1ccc(S(=O)(=O)N2CCN(C(=O)C3CCC3)CC2)cc1	none
CCC1CSC(Nc2ccc(C(=O)/C=C/c3cccc(C)c3)cc2)=N1 (centres undefined)	none
COc1ccc(/C=C\C(=O)NCC(=O)N/N=C/c2cccc(OC)c2O)cc1	none
O=C(c1ccc(OCCN2CCCCC2)cc1)c1c(-c2ccc(O)cc2)sc2cc(O)ccc12	Mdm2-MdmX inh 65 | Mdm2-MdmX conf inactive
CC(=O)Nc1ccc(NC(=O)CSc2nc3[nH]ncc3c(=O)n2-c2ccccc2)cc1	none (no result: Beta cell apopt)
COc1ccc(-c2c3c(nc4sc5c(Cl)nc(C)nc5c24)CCC3)cc1	Mdm2-MdmX inh 99 | Mdm2-MdmX conf inactive
CCOc1ccc(/C=N/N2CCN(Cc3ccccc3)CC2)cc1	none
COc1ccc(NC(=O)c2cc(-c3ccc4c(c3)OCO4)on2)cc1OC	Mdm2-MdmX inh 68 | Mdm2-MdmX conf 45 | FLuc counter 97
CCOC(=O)N1CCN(S(=O)(=O)c2cc(-c3nn4c(C)nnc4c4ccccc34)ccc2C)CC1	Mdm2-MdmX inh 58.5 | Mdm2-MdmX conf inactive
O=C(CCOc1ccccc1)Nc1ccnn1C1CCN(CCc2ccccc2)CC1	none
CSc1nnc(Nc2ccccc2C)s1	none
C=CCc1cc(/C=C2/NC(=S)NC2=O)cc(OC)c1O	Mdm2-MdmX inh 55.3 | Mdm2-MdmX conf inactive
Cc1ccnc(NC(=O)c2ccccc2NC(=O)c2ccc(Cl)cc2Cl)c1	Mdm2-MdmX inh 64 (no result: Beta cell apopt) | Mdm2-MdmX conf 57 | FLuc counter 66
Nc1c(Cl)c(Cl)nc(C(=O)OCC(=O)N2CCCC2=O)c1Cl	none (no result: Beta cell apopt)
O=C(Nc1ccncc1NC(=O)c1cccc([N+](=O)[O-])c1)c1cccc([N+](=O)[O-])c1	Mdm2-MdmX inh 87.4 | Mdm2-MdmX conf 55.5 | FLuc counter inactive
CCOc1ccccc1-c1nc(-c2ccc(NC(=O)Cc3ccc(OC)cc3)cc2)no1	Mdm2-MdmX inh 57 | Mdm2-MdmX conf inactive
CCOC(=O)CSc1nc2ccccc2c(=O)n1NC(=O)c1ccccc1	none
Cc1ccc(CCNC(=O)Cc2ccc(NC3=NC4CS(=O)(=O)CC4S3)cc2)cc1 (centres undefined)	none (no result: Bfl-1 A1 inh)
O=C(Nc1ccc2nc(C3CC3)n(Cc3ccc(F)cc3)c(=O)c2c1)c1ccco1	none (no result: Beta cell apopt)
Cc1cc(C)n(-c2nc3ccccc3c(=O)n2OCC#N)n1	Beta cell apopt 84, Mdm2-MdmX inh 66 | Mdm2-MdmX conf 49 | FLuc counter 46
C=CCn1c(COc2ccccc2)nnc1SC(C)C(=O)N/N=C/c1cc(Cl)ccc1O (centres undefined)	Mdm2-MdmX inh 64.6 | Mdm2-MdmX conf 60.0 | FLuc counter inactive
Cc1ccc(-c2nnc(N3CCN(c4ccccn4)CC3)c3ccccc23)cc1	Mdm2-MdmX inh 56.9 | Mdm2-MdmX conf 53.6 | FLuc counter 48.3
CCOC(=O)c1cccc2c1-c1ccccc1/C2=N/O	Mdm2-MdmX inh 76 | Mdm2-MdmX conf 57 | FLuc counter inactive
Cc1ccc(C)c(Cn2c(C)nc3c(sc(=S)n3-c3ccccc3)c2=O)c1	Mdm2-MdmX inh 60 | Mdm2-MdmX conf inactive
Cn1nc(Cc2cccc3ccccc23)c(C#N)c1N	none
O=C(C#Cc1ccccc1)c1cccc([N+](=O)[O-])c1	Mdm2-MdmX inh 88 (no result: Beta cell apopt) | Mdm2-MdmX conf inactive
Cc1c(NS(=O)(=O)c2cccc(C(=O)N3CCC(C(N)=O)CC3)c2)c(=O)n(-c2ccccc2)n1C	none
Cc1cc(/C=C2\SC(=S)NC2=O)c(C)n1-c1cccc(O)c1	none
CN(C)CCCN(C(=O)c1ccc(S(=O)(=O)N2CCc3ccccc3C2)cc1)c1nc2c(F)cccc2s1	none
CC(=O)c1cccc(NC(=O)Nc2ccc(C(=O)N3CCCC3)cc2)c1	Mdm2-MdmX inh 52.0 | Mdm2-MdmX conf inactive
Brc1ccc(N=Nc2ccc3ccccc3n2)cc1	Mdm2-MdmX inh 79 (no result: Beta cell apopt) | Mdm2-MdmX conf 72 | FLuc counter 48
Cc1ccc(S(=O)(=O)c2c(C)cc(C)[nH]c2=O)c(C)c1	none
O=C(O)c1c(C(=O)O)c(-c2ccc(Cl)c(Cl)c2)n2c1CSC2	none
Cc1cccc(Cn2ncc(Cl)c(Cl)c2=O)c1	Mdm2-MdmX inh 100 | Mdm2-MdmX conf 84 | FLuc counter 51
O=C(Nc1cccc(S(=O)(=O)NCc2ccco2)c1)c1cc(-c2ccc(F)cc2)nc2ccccc12	Mdm2-MdmX inh 69 (no result: Beta cell apopt) | Mdm2-MdmX conf inactive | FLuc counter 76
O=C1N=C(N2CCCC2)S/C1=C\C=C\c1ccccc1	Mdm2-MdmX inh 59 | Mdm2-MdmX conf 64 | FLuc counter 152
C=CCN1N=C(c2ccc(NC(=O)c3ccccc3)cc2)CSC1=O	Mdm2-MdmX inh 66 | Mdm2-MdmX conf inactive
FC(F)(F)c1cccc(Cn2c3[n+](c4ccc(C(F)(F)F)cc42)CCCCC3)c1	none
CC(NC(=S)NC1CCCCC1)c1ccc(C(C)(C)C)cc1 (centres undefined)	Beta cell apopt 99.2, Mdm2-MdmX inh 67.0 | Mdm2-MdmX conf inactive
O=C1Nc2ccccc2O/C1=C\c1c(F)cccc1Cl	Mdm2-MdmX inh 60 | Mdm2-MdmX conf 42 | FLuc counter 60
COc1cc2c(cc1OC)CN(C(=O)CCNC(=O)c1ccccc1Cl)CC2	none

Screening data (PubChem BioAssay)
